The results in this text go back to PubChem BioAssay.

Each structure is given as a SMILES string. Activity calls are given as the source filed them.

Assay [1] is described as follows: compounds binding Alexa647 anti-His antibody – biochemical, small-molecule microarray, 635 nm fluorescence, artefact control for SMM control protein annotation, primary screen (AID 1128).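 Also: score merges feature fluorescence with signal-to-noise for each printed compound spot.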 As to conditions: higher = more signal.
The test system of assay [2] is Human papillomavirus type 1a E7 protein (residues 1-88). Kind of assay: HPV1a E7 small-molecule binders, primary screen, biochemical, small-molecule microarray, residues 1-88, 635 nm (AID 1129). As to conditions: small-molecule microarray binding, fluorescence 635 nm; higher = more signal.
Assay [3] deals with Focal adhesion kinase 1 (Homo sapiens) (UniProt Q05397). The experiment in a line: PTK2 protein binding on printed compound slides – biochemical, small-molecule microarray, 635/667 nm fluorescence, BSA, DTT, primary screen (AID 1130).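 Also: composite of spot emission at 667 nm and signal to noise over triplicate slides.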 As to conditions: 635 nm fluorescence, higher = more signal.
Assay [4] deals with Fibrinogen (Alexa647-labelled). Kind of assay: Alexa647-fibrinogen binding to printed small molecules – biochemical, small-molecule microarray, 635/667 nm fluorescence, artefact control for SMM control-protein annotation, profiling panel (AID 1131).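 Also: z-score merges 667 nm fluorescence with per-spot signal-to-noise over triplicate slides.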 As to conditions: fibrinogen-A647 binding fluorescence, higher = more signal.
The target of assay [5] is Follistatin (Homo sapiens) (UniProt P19883). The experiment in a line: FST protein binding to printed compounds – biochemical, small-molecule microarray, 635/667 nm fluorescence, primary screen (AID 1132). As to conditions: 635 nm fluorescence, higher = more signal.
Assay [6] concerns the target Fibroblast growth factor 2 (Homo sapiens) (UniProt P09038). The experiment in a line: basic fibroblast growth factor binding to printed compounds – biochemical, small-molecule microarray, 635/667 nm fluorescence, primary screen (AID 1133). As to conditions: FGF2, fluorescence 635/667, higher = more signal.
Assay [7] in a line: JC-1 mitochondrial potential readout, lung cancer cells – cell-based, A549, JC-1 fluorescence, basal, 24 h, 100 nL, profiling panel (AID 1138).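 Also: A549 lung adenocarcinoma cells under basal conditions with no added stimulus; test concentration not given here.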 As to conditions: higher = more signal.
For the next assay, the system named is Lefty1. The experiment in a line: Lefty1 protein binding to printed compounds – biochemical, small-molecule microarray, 635/667 nm fluorescence, primary screen (AID 1139). As to conditions: fluorescence 635/667, higher = more signal.
Assay [8] has as its system wheat germ agglutinin (Triticum aestivum), Alexa647-labelled. The experiment in a line: Alexa647-WGA lectin binding to printed small molecules – biochemical, small-molecule microarray, 635/667 nm fluorescence, artefact control for SMM control-protein annotation, profiling panel (AID 1140).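 Also: score merges 667 nm feature emission with signal to noise over triplicate slides.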 As to conditions: WGA-A647 binding, 635 nm fluorescence, higher = more signal.
For assay [9], the target named is Luciferin 4-monooxygenase (Photinus pyralis) (UniProt P08659). Kind of assay: inhibition of purified Photinus pyralis luciferase – biochemical, luminescence, purified enzyme, 2006 set, primary screen (AID 1141).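 Also: cell-free assay with purified firefly luciferase at 100 ng per well in PBS; test concentration not given here.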 As to conditions: purified firefly luciferase, SteadyGlo luminescence, 30 min; higher = more signal, called active from +8 up or from −8 down.
Assay [10] concerns Wnt5a (protein binding on small-molecule microarray). The experiment in a line: small molecules binding Wnt5a protein – biophysical, small-molecule microarray, 635/667 nm fluorescence, primary screen (AID 1142).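 Also: fluorescence read at 667 nm with signal to noise per printed feature.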 As to conditions: 635 nm fluorescence, higher = more signal.
Assay [11] can be described thus: ATP-based viability of Huh7 replicon cells – cell-based, CellTiter-Glo luminescence, basal, 48 h, cytotoxicity control for HCV replication inhibitor project, primary screen (AID 1143).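 Also: Huh7 hepatoma cells carrying a hepatitis C replication reporter with no stimulus; test concentration not given here.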 As to conditions: higher = more signal, called active from +8 up or from −8 down. A general note: A replicon is a self-replicating genome or part of one, used to study replication in cells.

Assay [12] can be described thus: basal CRE-LacZ reporter activity in PC12 – cell-based, unstimulated, primary screen (AID 1145). As to conditions: no forskolin, luminescence, 4.5 h, higher = more signal, called active from +8 up or from −8 down.
Assay [13] can be described thus: forskolin-driven CRE-LacZ activity in PC12 – cell-based, CRE-LacZ reporter, forskolin-stimulated, primary screen (AID 1146).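 Also: PC12 cells with 6xCRE LacZ reporter stimulated by forskolin 10 µM; beta-galactosidase reporter signal reflecting CREB driven transcription.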 As to conditions: luminescence, 4.5 h, higher = more signal, called active from +8 up or from −8 down.
The target in assay [14] is Streptavidin (Streptomyces avidinii) (UniProt P22629). The experiment in a line: compounds binding control protein streptavidin – biophysical, small-molecule microarray, 635/667 nm fluorescence, artefact control for SMM compound annotation, primary screen (AID 1147).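 Also: signal reflects streptavidin binding to arrayed compounds as a control protein.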 As to conditions: higher = more signal.
A short description of assay [15]: probe aInhba binding on compound microarray – biochemical, small-molecule microarray, 635/667 nm fluorescence, primary screen (AID 1148).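 Also: score merges 667nm spot fluorescence with signal-to-noise for antibody binding to printed compounds.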 As to conditions: higher = more signal.
The target in assay [16] is Torsin-1A (Homo sapiens) (UniProt O14656). Kind of assay: TOR1A wild-type binding on microarray – cell lysate, small-molecule microarray, lysate, 635/667 nm, primary screen (AID 1149). As to conditions: COS7 hTOR1A-WT lysate, 635 nm fluorescence, higher = more signal.
Assay [17] has the same target. Kind of assay: torsin A mutant lysate binding on microarrays – cell lysate, small-molecule microarray, COS7 lysate, 635/667 nm fluorescence, primary screen (AID 1150).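 Also: score pools 667 nm emission and signal to noise measuring lysate protein binding.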 As to conditions: COS7 hTOR1A mutant lysate, 635 nm fluorescence, higher = more signal.
Assay [18] concerns Sonic hedgehog protein (Shh). Kind of assay: Sonic hedgehog microarray binding compounds – biochemical, small-molecule microarray, 635/667 nm fluorescence, primary screen (AID 1151).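 Also: Shh protein binding to compounds spotted on small-molecule microarray slides; score combines spot fluorescence intensity with signal-to-noise across triplicate slides.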 As to conditions: 635 nm fluorescence, higher = more signal.

Sequence of Streptavidin (Streptomyces avidinii) (P22629 whole entry, looked up): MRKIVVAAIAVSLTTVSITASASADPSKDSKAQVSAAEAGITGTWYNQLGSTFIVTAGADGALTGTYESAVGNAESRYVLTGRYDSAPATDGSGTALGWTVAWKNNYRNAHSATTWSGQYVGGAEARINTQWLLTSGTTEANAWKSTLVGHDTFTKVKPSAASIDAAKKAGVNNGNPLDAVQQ
Sequence of Fibroblast growth factor 2 (Homo sapiens) (P09038 whole entry, looked up): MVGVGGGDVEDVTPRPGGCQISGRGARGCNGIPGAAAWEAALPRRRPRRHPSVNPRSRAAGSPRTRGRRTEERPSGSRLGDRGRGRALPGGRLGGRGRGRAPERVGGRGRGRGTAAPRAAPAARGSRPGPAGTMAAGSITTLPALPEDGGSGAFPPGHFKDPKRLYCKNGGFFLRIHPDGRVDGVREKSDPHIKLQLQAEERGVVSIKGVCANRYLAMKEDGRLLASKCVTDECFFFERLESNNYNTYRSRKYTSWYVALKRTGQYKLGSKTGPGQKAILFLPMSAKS
Sequence of Luciferin 4-monooxygenase (Photinus pyralis) (P08659 whole entry, looked up): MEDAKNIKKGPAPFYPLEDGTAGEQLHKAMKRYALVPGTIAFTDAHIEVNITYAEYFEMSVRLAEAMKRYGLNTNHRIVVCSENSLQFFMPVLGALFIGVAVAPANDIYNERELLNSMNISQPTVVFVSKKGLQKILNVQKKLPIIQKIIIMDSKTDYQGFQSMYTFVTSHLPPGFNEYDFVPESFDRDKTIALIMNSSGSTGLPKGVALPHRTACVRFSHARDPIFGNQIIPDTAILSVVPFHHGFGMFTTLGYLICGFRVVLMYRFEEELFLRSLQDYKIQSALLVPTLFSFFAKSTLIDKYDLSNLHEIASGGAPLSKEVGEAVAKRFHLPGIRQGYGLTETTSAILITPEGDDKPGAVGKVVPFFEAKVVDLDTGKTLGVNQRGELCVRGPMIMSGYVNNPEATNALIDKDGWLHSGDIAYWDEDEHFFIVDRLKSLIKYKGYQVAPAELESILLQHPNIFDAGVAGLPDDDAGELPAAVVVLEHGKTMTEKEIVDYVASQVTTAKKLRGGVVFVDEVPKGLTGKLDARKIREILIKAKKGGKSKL
Sequence of Torsin-1A (Homo sapiens) (O14656 whole entry, looked up): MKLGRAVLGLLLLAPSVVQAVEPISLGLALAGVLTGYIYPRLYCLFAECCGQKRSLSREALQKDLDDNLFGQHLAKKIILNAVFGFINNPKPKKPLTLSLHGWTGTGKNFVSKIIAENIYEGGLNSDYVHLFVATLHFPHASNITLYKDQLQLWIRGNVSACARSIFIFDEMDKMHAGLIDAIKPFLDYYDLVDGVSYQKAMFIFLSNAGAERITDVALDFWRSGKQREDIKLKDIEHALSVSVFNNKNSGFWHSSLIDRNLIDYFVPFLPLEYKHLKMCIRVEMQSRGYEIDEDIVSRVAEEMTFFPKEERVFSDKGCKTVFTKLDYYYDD
Sequence of Follistatin (Homo sapiens) (P19883 whole entry, looked up): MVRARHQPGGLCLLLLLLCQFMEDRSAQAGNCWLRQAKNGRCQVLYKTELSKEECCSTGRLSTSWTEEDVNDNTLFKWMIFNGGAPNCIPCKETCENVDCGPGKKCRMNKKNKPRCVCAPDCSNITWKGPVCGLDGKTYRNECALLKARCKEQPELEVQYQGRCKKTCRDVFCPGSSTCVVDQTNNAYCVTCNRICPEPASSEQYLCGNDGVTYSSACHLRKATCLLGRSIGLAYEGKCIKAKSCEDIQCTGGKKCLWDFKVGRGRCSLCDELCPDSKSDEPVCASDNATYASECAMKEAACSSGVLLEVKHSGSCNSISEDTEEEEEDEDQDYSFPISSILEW
Sequence of Focal adhesion kinase 1 (Homo sapiens) (Q05397 whole entry, looked up): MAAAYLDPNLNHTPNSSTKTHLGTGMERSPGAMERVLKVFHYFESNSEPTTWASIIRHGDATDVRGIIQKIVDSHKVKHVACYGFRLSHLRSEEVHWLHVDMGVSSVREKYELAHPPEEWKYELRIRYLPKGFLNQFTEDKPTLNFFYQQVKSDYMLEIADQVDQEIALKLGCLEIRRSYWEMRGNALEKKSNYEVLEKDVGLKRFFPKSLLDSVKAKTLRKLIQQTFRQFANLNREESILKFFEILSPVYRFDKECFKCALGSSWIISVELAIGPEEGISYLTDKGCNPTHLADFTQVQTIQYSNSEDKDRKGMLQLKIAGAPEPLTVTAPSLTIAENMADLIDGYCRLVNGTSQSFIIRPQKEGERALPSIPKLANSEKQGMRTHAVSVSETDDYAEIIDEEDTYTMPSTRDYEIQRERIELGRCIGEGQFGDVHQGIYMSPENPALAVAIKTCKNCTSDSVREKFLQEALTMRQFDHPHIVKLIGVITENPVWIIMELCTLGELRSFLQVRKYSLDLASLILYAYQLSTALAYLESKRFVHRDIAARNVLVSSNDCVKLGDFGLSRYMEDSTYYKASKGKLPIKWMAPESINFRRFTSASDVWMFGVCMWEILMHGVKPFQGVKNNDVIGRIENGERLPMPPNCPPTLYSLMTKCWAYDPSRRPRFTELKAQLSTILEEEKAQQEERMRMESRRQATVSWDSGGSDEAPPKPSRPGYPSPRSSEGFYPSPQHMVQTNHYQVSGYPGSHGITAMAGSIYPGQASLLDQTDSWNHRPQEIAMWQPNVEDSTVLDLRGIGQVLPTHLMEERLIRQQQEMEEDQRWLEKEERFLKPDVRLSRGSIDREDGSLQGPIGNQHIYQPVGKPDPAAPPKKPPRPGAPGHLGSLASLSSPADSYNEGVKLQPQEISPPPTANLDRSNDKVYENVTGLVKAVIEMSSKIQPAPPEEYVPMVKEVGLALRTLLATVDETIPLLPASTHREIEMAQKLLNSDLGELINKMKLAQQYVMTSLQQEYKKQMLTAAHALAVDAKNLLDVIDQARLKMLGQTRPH

Turning to `C[C@]1(C(=O)NCc2ccccc2)c2ccccc2C(=O)N(Cc2cc(C(F)(F)F)cc(C(F)(F)F)c2)[C@H]1c1ccc(CO)cc1`, the composite z-score was -0.152 in [1]; 1.19 in [2]; 0.415 in [3]; 0.749 in assay [4]; 1.34 in assay [5]; 1.72 in assay [6]. In addition, the composite z-score was 0.221 in the assay with Lefty1; 0.322 in assay [8]; 0.944 in assay [10]; 0.157 in [14]; 0.447 in assay [15]; 0.462 with Torsin-1A (Homo sapiens) [16]. The composite z-score with Torsin-1A (Homo sapiens) [17] worked out at 0.334; in assay [18], 1.51. Moreover, the z-score in assay [7] is 0.195; in [9] it was -0.543 (inactive); in assay [11], -5.26 (inactive); in assay [12] it was -0.735 (inactive); in [13], -1.41 (inactive).

Consider `COCCOC(=O)N1C(=O)[C@@]2(c3ccccc31)[C@H](C(=O)N1CCc3cc(OC)c(OC)cc3C1)[C@H]1C(=O)O[C@H](c3ccccc3)[C@H](c3ccccc3)N1[C@@H]2c1ccccc1OCCO`, for which the composite z-score in assay [1] amounted to 1.86; in assay [2], 1.18; in assay [3], 0.989; in assay [4] it was 0.938; in assay [5], 1.13; in [6], 0.349. The composite z-score was 0.762 in the assay with Lefty1; 1.02 in assay [8]; 0.0374 in assay [10]; 0.686 in assay [14]; 0.0228 in assay [15]; 0.435 with Torsin-1A (Homo sapiens) [16]. For the same molecule, the figures for the composite z-score (in the assay with Torsin-1A (Homo sapiens) [17]; in assay [18]) were 0.243 and 1.38, respectively. Moreover, the z-score is 0.679 in assay [7]; -1.69 (inactive) in assay [9]; -3.27 (inactive) in assay [11]; -0.183 (inactive) in assay [12]; -1.12 (inactive) in assay [13].

As for `CCN1C(C)=C(C(=O)OC)[C@@H](c2ccccc2)N2C(=O)[C@](O)(C(=O)OC)[C@@H](c3ccccc3)C(C(=O)c3ccccc3)=C12`, the composite z-score in assay [1] is 0.0774; in [2], 0.778; in assay [3] it was 0.0079; in assay [4], 0.983; in assay [5] it was 0.411; in [6], 0.411. Further, the composite z-score in the assay on Lefty1 was 0.717; in [8], 0.593; in assay [10], 0.271; in assay [14], 0.0306; in assay [15], -0.0552; with Torsin-1A (Homo sapiens) [16], 0.5. Further, the composite z-score with Torsin-1A (Homo sapiens) [17] is 0.269; in assay [18] it was 0.473. Besides, the z-score is 1.58 in assay [7]; -1.2 (inactive) in assay [9]; -1.49 (inactive) in assay [11]; 1.55 (inactive) in assay [12]; 0.214 (inactive) in assay [13].

Take `COCCCNC(=O)[C@@]1(Sc2ccc(C)cc2)CC(=O)N(Cc2cc(C(F)(F)F)cc(C(F)(F)F)c2)[C@@H]1c1ccc(CO)cc1I`: the composite z-score in [1] was -0.21; in assay [2], -1.1; in [3] it was 0.144; in assay [4] it was -1.86; in assay [5] it was -0.993; in assay [6] it was -0.511. The composite z-score is -1.66 in the assay on Lefty1; -1.1 in assay [8]; -0.265 in assay [10]; -0.713 in assay [14]; -0.123 in assay [15]; -0.083 with Torsin-1A (Homo sapiens) [16]. The composite z-score is -0.693 with Torsin-1A (Homo sapiens) [17] and -0.612 in [18]. Besides, the z-score in assay [7] was 0.915; in assay [9] it was -0.503 (inactive); in [11], -1.47 (inactive); in [12], 1.01 (inactive); in assay [13], 0.264 (inactive).

Consider `CO[C@@H]1COC(=O)CC=C[C@@H](C)[C@H](OC)COC(=O)CC=C[C@H]1C`, for which the composite z-score in assay [1] is 0.0112; in assay [2] it was -1.31; in assay [3], -0.436; in assay [4], -1.05; in assay [5], 1.48; in [6] it was 1.34. The composite z-score with Lefty1 is 0.712; in assay [8], -0.812; in assay [10], -0.0731; in assay [14] it was -0.428; in [15], -0.253; with Torsin-1A (Homo sapiens) [16], 0.685. The values for the composite z-score (in the assay with Torsin-1A (Homo sapiens) [17]; in assay [18]) were 0.349 and 1.29, respectively. Besides, the z-score is 1.77 in assay [7]; -1.08 (inactive) in assay [9]; -0.147 (inactive) in [11]; -0.658 (inactive) in assay [12]; -0.82 (inactive) in assay [13].

`C=CC(=O)O[C@@H](Cc1ccccc1)[C@H]1C2C=CCCC=C2CN1Cc1cccc(Cl)c1` (stereo partly specified): the composite z-score in assay [1] was -0.0091; in assay [2] it was -2.16; in assay [3], -0.426; in assay [4], -0.327; in [5], -0.14; in [6] it was -0.344. In addition, the composite z-score is -0.697 in the assay on Lefty1; -0.346 in [8]; -0.172 in assay [10]; -0.575 in assay [14]; -0.082 in assay [15]; -0.471 with Torsin-1A (Homo sapiens) [16]. Moreover, the composite z-score was 0.393 with Torsin-1A (Homo sapiens) [17] and -0.0211 in assay [18]. The z-score is 1.77 in assay [7]; -1.52 (inactive) in assay [9]; -0.904 (inactive) in [11]; 1.03 (inactive) in assay [12]; -0.678 (inactive) in [13].

Take `CC(C)N1CC=CC23O[C@@H]4/C=C\CCCOC(=O)C4[C@H]2C(=O)N(CCO)[C@@H]3C1=O` (stereo partly specified): the composite z-score in [1] was -0.548; in assay [2] it was -0.328; in assay [3], 0.339; in assay [4] it was -0.508; in assay [5], -0.544; in [6], -0.635. The composite z-score with Lefty1 is 0.225; in assay [8], -0.505; in [10] it was -0.0732; in [14] it was -0.0353; in assay [15], -0.0695; with Torsin-1A (Homo sapiens) [16], -0.373. Further, the composite z-score with Torsin-1A (Homo sapiens) [17] is -0.582; in assay [18], 0.289. Besides, the z-score is 1.77 in [7]; -1.68 (inactive) in assay [9]; -1.04 (inactive) in assay [11]; -0.358 (inactive) in assay [12]; -0.457 (inactive) in assay [13].

With `O=C1O[C@@H](c2ccccc2)[C@@H](c2ccccc2)N2[C@@H](c3ccc(O)cc3)[C@]3(C(=O)Nc4ccc(C#CC5(O)CCCCCC5)cc43)[C@@H](C(=O)Nc3nc4ccccc4s3)[C@H]12`, the composite z-score in [1] turned out to be 1.87; in assay [2], 1.22; in assay [3] it was 0.706; in [4] it was 0.886; in assay [5], 1.37; in [6], 1.21. In addition, the composite z-score in the assay on Lefty1 is 1.53; in assay [8], 1.26; in [10], 0.285; in assay [14], 1.99; in assay [15], -0.438; with Torsin-1A (Homo sapiens) [16], 0.752. The values for the composite z-score (with Torsin-1A (Homo sapiens) [17]; in assay [18]) were 0.757 and 0.741, respectively. Besides, the z-score was -0.901 in [7]; -1.4 (inactive) in assay [9]; -2.23 (inactive) in assay [11]; 0.204 (inactive) in assay [12]; -0.908 (inactive) in [13].

In the case of `C=C(COC)/C(=C/C[C@H](OC(C)=O)c1ccc(OCCO)cc1)c1cnc2ccccc2c1`, the composite z-score is -0.418 in [1]; 1.14 in assay [2]; 0.771 in assay [3]; 0.333 in [4]; 1.4 in [5]; 0.813 in assay [6]. Further, the composite z-score with Lefty1 is 1.27; in assay [8], 1.23; in [10], 0.248; in assay [14] it was 0.864; in assay [15], 0.0082; in the assay with Torsin-1A (Homo sapiens) [16] it was 0.654. Moreover, the composite z-score in the assay with Torsin-1A (Homo sapiens) [17] is -0.0171; in assay [18] it was 1.99. The z-score in assay [7] was 1.8; in assay [9] it was -1.81 (inactive); in assay [11], -0.843 (inactive); in [12], 7.3 (inactive); in assay [13], -0.862 (inactive).
